ST2 inh: inhibitors of human ST2 (IL1RL1) binding to IL-33, primary screen, biochemical, AlphaLISA | Interleukin-1 receptor-like 1 (Homo sapiens), Q01638 | AlphaLISA ST2-Fc/biotin-IL-33 interaction, 1 h | inhibition, % for hits at 17 µM | hit rate 2.3% among 78,000 | AID 1259354, 2018; in the data active means inhibition above about 30%
Target sequence (Q01638 whole entry, looked up): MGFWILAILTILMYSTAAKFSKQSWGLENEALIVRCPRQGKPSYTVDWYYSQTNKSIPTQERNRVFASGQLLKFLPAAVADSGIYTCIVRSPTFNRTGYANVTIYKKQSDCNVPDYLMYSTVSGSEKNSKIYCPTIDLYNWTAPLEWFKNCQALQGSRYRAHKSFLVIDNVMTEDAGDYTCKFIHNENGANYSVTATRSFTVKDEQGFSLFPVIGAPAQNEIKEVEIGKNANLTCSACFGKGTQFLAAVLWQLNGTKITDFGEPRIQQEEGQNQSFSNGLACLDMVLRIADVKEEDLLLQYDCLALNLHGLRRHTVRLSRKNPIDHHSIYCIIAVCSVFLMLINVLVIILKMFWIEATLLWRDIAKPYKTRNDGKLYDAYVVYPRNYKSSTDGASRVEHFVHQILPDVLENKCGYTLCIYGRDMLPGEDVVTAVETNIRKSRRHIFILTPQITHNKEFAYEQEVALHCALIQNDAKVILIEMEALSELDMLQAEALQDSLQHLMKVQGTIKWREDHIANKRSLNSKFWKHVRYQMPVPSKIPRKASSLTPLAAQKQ
Numbers without * were called inactive; i = inactive; ! = not active in a repeat. Many of the other results were omitted from the sample, so hits are more common in it than they were.

SMILES	ST2 inh
O=C(NC1CC(=O)N(c2ccccc2)C1)c1ccc(Br)o1 (configuration not stated)	i
Cc1ccc(-c2noc(CCC(=O)NC3CCCCCC3)n2)cc1	i
CCOc1ccccc1-c1c(C#N)c(N)nc(OC)c1C#N	i
O=C(Nc1ccccc1F)c1ccc2nc(-c3ccco3)c(-c3ccco3)nc2c1	i
C=CCc1cc(OC)c(O)c(-c2cc(CC=C)cc(OC)c2O)c1	41.0%*
Cc1ccc(Cl)cc1NC(=O)CN1CCN(Cc2ccc(Cl)cc2)S1(=O)=O	i
Cc1ccccc1OCc1nc(C#N)c(NCc2ccc(F)cc2)o1	34.0%*
COc1cc(/C=C2/C=C(c3ccccc3)OC2=O)cc(OC)c1OC	61.0%*
O=C(NCc1cccnc1)c1noc2c1CCc1ccccc1-2	i
Cc1nn(-c2ccccn2)c2c1C(=O)/C(=C/Nc1ccc([N+](=O)[O-])cc1Br)CC2	i
C=CCOc1ccc(C(O)=C2C(=O)C(=O)N(c3ccccn3)C2c2ccccc2F)cc1 (configuration not stated)	i
CS(=O)(=O)N1CCN(c2ccc([N+](=O)[O-])c(NCCN3CCOCC3)c2)CC1	i
O=C(Nc1ccc(F)cc1)c1cnc(Nc2ccc(F)cc2)c2ccccc12	i
COc1ccc2nc3oc(C(=O)N4CCN(c5ccccn5)CC4)cc3cc2c1	i
COc1ccc(S(=O)(=O)N2CCC(C(=O)N3CCC(Cc4ccccc4)CC3)CC2)cc1	i
O=C(NCCC(c1ccccc1)c1ccccc1)C1CC12CCN(C(=O)c1ccc[n+]([O-])c1)CC2 (configuration not stated)	34.0%*
CC(C)C(C(=O)Nc1cccc(C(F)(F)F)c1)N1C(=O)c2ccccc2C1=O (configuration not stated)	i
O=C(CC1C(=O)NCCN1CC1CCCCC1)NCc1ncc[nH]1 (configuration not stated)	i
O=c1oc2ccc(Cl)cc2cc1-c1nnc(-c2cccc(Br)c2)o1	i
NC(=O)c1nc(C(N)=O)c(C(=O)O)cc1C(=O)O	i
COC(=O)c1cccc(NC(=S)N[C@H]2CO[C@H]3[C@@H]2OC[C@H]3OC(=O)Nc2ccc(C(C)C)cc2)c1	68.0%*
O=C1OC(c2ccc(Cl)cc2Cl)=N/C1=C\c1ccccc1	i
Cc1cc(N2C(=O)[C@@H]3[C@H](C2=O)[C@H]2C=C[C@@H]3CC2)c([N+](=O)[O-])cc1C	i
C#CCOc1c(Br)cc(C=O)cc1OCC	i
COCCNC(=O)CN1C(=O)/C(=C\c2ccc(Cl)cc2)Sc2ccccc21	i
SMILES	ST2 inh
CC(C)Oc1cccc(C(=O)Nc2ccc(N3CCCC3)cc2)c1	i
Cc1cc(NC(=O)c2noc3c2CC(C)CC3)n(-c2ccccc2)n1 (configuration not stated)	i
CC1=C(C(=O)Nc2ccc(Cl)cc2)C(c2ccc(C(C)C)cc2)n2ncnc2N1 (configuration not stated)	i
O=C(O)c1cc(NC(=O)c2cccc([N+](=O)[O-])c2)cc(C(=O)O)c1	i
CCOC(=O)C1=C(C)NC2=C(C(=O)C(C(=O)OC)C(C)C2)C1c1cccc(Br)c1 (configuration not stated)	i
O=C(Nc1ccccc1Oc1ccccc1)N1CCOC(C(F)(F)F)C1 (configuration not stated)	i
CCNC(=O)O[C@@H]1CO[C@H]2[C@@H]1OC[C@@H]2NC(=S)Nc1cccc(C#N)c1	92.0%*
COc1ccc2cc3cc(C(=O)NCCCN4CCCC4)oc3nc2c1	33.0%*!
COc1cc2c(C(=O)N3CCN(c4ccccn4)CC3)cn(CC(C)C)c(=O)c2cc1OC	i
O=C1S/C(=C/c2cccc(Cl)c2)C(=O)N1CN1CCCCC1	i
COc1ccc(-c2csc(/C(C#N)=C/c3ccccc3Cl)n2)cc1	42.0%*
O=C(C1CCCN1S(=O)(=O)c1cccc2nsnc12)N1CCCCC1 (configuration not stated)	i
Cc1ccc(N2C(=O)C3CCCCC3C2=O)cc1C (configuration not stated)	i
O=C(CN1C(=O)/C(=C\c2cccc(Cl)c2)Sc2ccccc21)NCCN1CCCCCC1	43.0%*
CCn1cnc2cc(NCc3ccccc3OC)ccc21	i
COc1ccc(NS(=O)(=O)c2ccc(NC(=O)Nc3ccc(Cl)cc3)cc2)cc1	i
O=C(CCc1ccco1)NC1CCCN(CCc2ccccc2)C1 (configuration not stated)	31.0%*
O=C(c1ccc([N+](=O)[O-])cc1Cl)N(Cc1ccccc1)Cc1ccccc1	38.0%*
C=CCn1cc(C(=O)N2CCOCC2)c(=O)c2cc(S(=O)(=O)N3CCCCCC3)ccc21	i
Cc1cccn2c(=O)c3cc(C(=O)NCCCOC(C)C)n(C)c3nc12	i
COCCN[C@H]1[C@@H]2OC[C@@H](O2)[C@@H](NCc2ccc(-c3ccccc3)cc2)[C@@H]1O	36.0%*
Cc1ccc(O)c(N=Cc2cccc([N+](=O)[O-])c2O)c1	i
CC(=O)Cc1nsc(NCc2ccco2)n1	i
Cc1cc(C)cc(N2CCN(C(=O)c3ccc(C)[nH]c3=O)CC2=O)c1	i
CCCN(CCC)CCCNC(=O)c1cc2cc3ccc(Cl)cc3nc2o1	i
SMILES	ST2 inh
O=C(NCc1cccs1)C1CCN(c2ccc(-c3cccs3)nn2)CC1	i
CCc1cccc(C)c1NS(=O)(=O)c1ccc([N+](=O)[O-])cc1	i
CN(C)c1ccc(C(=O)N[C@H]2C[C@@H](c3nc(-c4cccnc4)no3)N(C)C2)cc1	58.0%*
Cc1ccc(C2=N/C(=C\c3ccc([N+](=O)[O-])cc3)C(=O)O2)cc1[N+](=O)[O-]	i
COc1ccc2cc3cc(C(=O)Nc4ccc(OC)c(OC)c4)oc3nc2c1	i
COc1ccccc1CCN1CCC(CN(C)C(=O)/C=C/c2cccnc2)CC1	i
O=C(Cc1ccccc1)N(c1ccccc1)c1ccccc1	i
CCOc1ccccc1CN1CCN(c2ccccn2)CC1	i
Cc1nc(C(=O)NCc2cnc3c(C)cccn23)cs1	i
Cc1ccc(S(=O)(=O)Nc2ccc(NC(=O)c3ccc(F)cc3)cc2)cc1	i
O=C(c1ccco1)N1CCN(CC(O)Cn2c3ccc(Cl)cc3c3cc(Cl)ccc32)CC1 (configuration not stated)	i
O=C(CN1C(=O)/C(=C/c2ccccc2F)Sc2ccccc21)NCc1ccco1	i
CC1C(=O)C(C)C(c2ccc(F)cc2)NC1c1ccc(F)cc1 (configuration not stated)	i
Cc1ccc(CCNC(=O)CC2C(=O)N(C)C(=O)N2C)cc1C (configuration not stated)	i
Cc1cc(S(=O)(=O)N2CCN(S(=O)(=O)c3ccc(Cl)c(C)c3)CC2)ccc1Cl	i
O=S(=O)(Nc1ccc(F)c(Cl)c1)c1cccs1	i
N=c1c2c3c(sc2ncn1Cc1ccccc1)CCCC3	i
CCOc1ccc(NC(=O)NCCc2nc3cccnc3n2Cc2ccc(C)cc2)cc1	i
COc1ccc(N(C(F)F)S(=O)(=O)c2ccc(C)cc2)cc1	i
COC(=O)C1=C(N)OC2=C(C(=O)CCC2)C1c1ccccc1F (configuration not stated)	i
COC(=O)c1cccc(NC(=S)N[C@H]2CO[C@H]3[C@@H]2OC[C@@H]3n2nnnc2Oc2cccc(N(C)C)c2)c1	i
COc1ccc(C2C(C(=O)Nc3ccc4c(c3)OCCO4)CC(=O)N2c2ccc(OC)cc2)cc1 (configuration not stated)	i
COc1ccc(C2CCN(Cc3ccc(Sc4nncn4C)o3)c3ccccc3S2)cc1C (configuration not stated)	31.0%*
CC(C)n1cc(CN2CCC(CCC(=O)N3CCN(c4ccccc4)CC3)CC2)cn1	i
Cc1cccc(C(C)C)c1NC(=O)c1ccccc1Br	i
CCc1nc(C)c(C(=O)N2CC(c3ccncc3)C2)o1	i

Screening data (PubChem)
